# According to the supplement of paper PMC10037445:
# Over roughly 2,900 compounds, “NF-kB SEAP reporter activity, fold change vs agonist alone” has its median near 0.99; the highest 2% begin near 2.6. This is one part of a sample in which the highest values are shown more often than they occur.
# Experiments:
# [1] = system: RAW-Dual; assay: NF-kB SEAP reporter activity, fold change vs agonist alone; cytotoxicity flag (confluency mask): not cytotoxic; higher = enhanced NF-kB activity
# Method in brief: (§1)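 Cytotoxic wells were those whose IncuCyte confluency was below 70% of agonist controls in both mask sets. The cells were RAW-Dual macrophages at 50,000 cells/well in DMEM on 384-well plates, dosed with 50 nL of library stock by pin tool, stimulated with a PRR agonist 1 h later, and kept at 37 °C, 5% CO2 for 20 hours. IRF and NF-κB reporter activity, as fold change over agonist-alone wells, came from supernatant read by QuantiLuc luminescence and QuantiBlue absorbance, respectively.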
# [2] = system: RAW-Dual; assay: NF-kB SEAP reporter activity, fold change vs agonist alone; higher = enhanced NF-kB activity
# Method in brief: as §1
# [3] = system: RAW-Dual; assay: NF-kB SEAP reporter activity, fold change vs agonist alone; cytotoxicity flag (confluency mask): cytotoxic (confluency <70% of control); higher = enhanced NF-kB activity
# Method in brief: as §1
# [4] = agonist: ODN 1826 (TLR9) 0.5 ug/mL
# [5] = agonist: Pam2CSK4 (TLR2/6) 0.1 ug/mL
# [6] = agonist: Pam3CSK4 (TLR2/1) 0.1 ug/mL
# [7] = library stock concentration (final ~1000-fold dilution): 10 mM, cytotoxicity flag (confluency mask): not cytotoxic, agonist: Imiquimod (TLR7) […]
# [8] = library stock concentration (final ~1000-fold dilution): 10 mM, cytotoxicity flag (confluency mask): not cytotoxic, agonist: MPLA (TLR4) […]
# [9] = library stock concentration (final ~1000-fold dilution): 10 mM, cytotoxicity flag (confluency mask): cytotoxic (confluency <70% of control), agonist: Imiquimod (TLR7) […]
# [10] = library stock concentration (final ~1000-fold dilution): 10 mM, cytotoxicity flag (confluency mask): cytotoxic (confluency <70% of control), agonist: MPLA (TLR4) […]
smiles,measurement,setting,value
COc1ccc(CCC(=O)N(c2nccc3ccccc23)C2CCCNC2)cc1 (stereo unspecified) (library stock concentration (final ~1000-fold dilution): 10 mM),NF-kB SEAP reporter activity,[1]; agonist: LPS (TLR4) 0.1 ug/mL,1.05
same,NF-kB SEAP reporter activity,[1]; [4],0.84
same,NF-kB SEAP reporter activity,[1]; [5],1.09
same,NF-kB SEAP reporter activity,[1]; [6],1.08
COc1ccc(CCC(=O)N(c2nccc3ccccc23)C2CCCNC2)cc1 (stereo unspecified),NF-kB SEAP reporter activity,[2]; [7],1.07
same,NF-kB SEAP reporter activity,[2]; [8],1.29
CS(=O)(=O)c1cccc(CC(NC(=O)c2c(Cl)cc3c(c2Cl)CCN(C(=O)c2ccc4ccoc4c2)C3)C(=O)O)c1 (stereo unspecified) (library stock concentration (final ~1000-fold dilution): 10 mM),NF-kB SEAP reporter activity,[1]; agonist: LPS (TLR4) 0.1 ug/mL,0.994
same,NF-kB SEAP reporter activity,[1]; [4],1
same,NF-kB SEAP reporter activity,[1]; [5],1.03
same,NF-kB SEAP reporter activity,[1]; [6],0.941
CS(=O)(=O)c1cccc(CC(NC(=O)c2c(Cl)cc3c(c2Cl)CCN(C(=O)c2ccc4ccoc4c2)C3)C(=O)O)c1 (stereo unspecified),NF-kB SEAP reporter activity,[2]; [7],0.947
same,NF-kB SEAP reporter activity,[2]; [8],1.04
O=[N+]([O-])c1ccc(S(=O)(=O)N2CCN(c3ccnc4cc(Cl)ccc34)CC2)c([N+](=O)[O-])c1,NF-kB SEAP reporter activity,[2]; [9],0.787
same,NF-kB SEAP reporter activity,[2]; [10],0.37
O=[N+]([O-])c1ccc(S(=O)(=O)N2CCN(c3ccnc4cc(Cl)ccc34)CC2)c([N+](=O)[O-])c1 (library stock concentration (final ~1000-fold dilution): 10 mM),NF-kB SEAP reporter activity,[3]; agonist: LPS (TLR4) 0.1 ug/mL,0.384
same,NF-kB SEAP reporter activity,[3]; [4],0.333
same,NF-kB SEAP reporter activity,[3]; [5],0.229
same,NF-kB SEAP reporter activity,[3]; [6],0.196
COc1cccc(NC(=O)/C=C/c2ccc(Cl)cc2)c1 (library stock concentration (final ~1000-fold dilution): 10 mM),NF-kB SEAP reporter activity,[1]; agonist: LPS (TLR4) 0.1 ug/mL,1.18
same,NF-kB SEAP reporter activity,[1]; [4],0.828
same,NF-kB SEAP reporter activity,[1]; [5],0.682
same,NF-kB SEAP reporter activity,[1]; [6],0.711
COc1cccc(NC(=O)/C=C/c2ccc(Cl)cc2)c1,NF-kB SEAP reporter activity,[2]; [7],1.02
same,NF-kB SEAP reporter activity,[2]; [8],1.04
Cn1cc(/C=C/C(=O)c2cccc(F)c2)cc1/C=C/C(=O)NO (library stock concentration (final ~1000-fold dilution): 10 mM),NF-kB SEAP reporter activity,[1]; agonist: LPS (TLR4) 0.1 ug/mL,1.26
same,NF-kB SEAP reporter activity,[1]; [4],0.787
same,NF-kB SEAP reporter activity,[1]; [5],0.605
same,NF-kB SEAP reporter activity,[1]; [6],0.528
Cn1cc(/C=C/C(=O)c2cccc(F)c2)cc1/C=C/C(=O)NO,NF-kB SEAP reporter activity,[2]; [7],0.803
same,NF-kB SEAP reporter activity,[2]; [8],1.06
O=C(/C=C/c1cccc(S(=O)(=O)Nc2ccccc2)c1)NO (library stock concentration (final ~1000-fold dilution): 10 mM),NF-kB SEAP reporter activity,[3]; agonist: LPS (TLR4) 0.1 ug/mL,5.83
same,NF-kB SEAP reporter activity,[3]; [4],2.3
same,NF-kB SEAP reporter activity,[3]; [5],0.848
same,NF-kB SEAP reporter activity,[3]; [6],1.76
O=C(/C=C/c1cccc(S(=O)(=O)Nc2ccccc2)c1)NO,NF-kB SEAP reporter activity,[2]; [9],2.39
same,NF-kB SEAP reporter activity,[2]; [10],2.58
CC(=O)Oc1cc2c(s1)CCN(C(C(=O)C1CC1)c1ccccc1F)C2.Cl (stereo unspecified),NF-kB SEAP reporter activity,[2]; [8],0.869
CC(=O)Oc1cc2c(s1)CCN(C(C(=O)C1CC1)c1ccccc1F)C2.Cl (stereo unspecified) (library stock concentration (final ~1000-fold dilution): 10 mM),NF-kB SEAP reporter activity,[1]; agonist: LPS (TLR4) 0.1 ug/mL,0.766
same,NF-kB SEAP reporter activity,[1]; [4],0.821
same,NF-kB SEAP reporter activity,[1]; [5],0.958
same,NF-kB SEAP reporter activity,[1]; [6],0.688
C=CC(=O)N1CC/C(=C\c2ccc(F)c([N+](=O)[O-])c2)C(=O)/C(=C/c2ccc(F)c([N+](=O)[O-])c2)C1,NF-kB SEAP reporter activity,[2]; [7],0.151
same,NF-kB SEAP reporter activity,[2]; [8],0.267
C=CC(=O)N1CC/C(=C\c2ccc(F)c([N+](=O)[O-])c2)C(=O)/C(=C/c2ccc(F)c([N+](=O)[O-])c2)C1 (library stock concentration (final ~1000-fold dilution): 10 mM),NF-kB SEAP reporter activity,[1]; agonist: LPS (TLR4) 0.1 ug/mL,0.222
same,NF-kB SEAP reporter activity,[1]; [4],0.198
same,NF-kB SEAP reporter activity,[1]; [5],0.0699
same,NF-kB SEAP reporter activity,[1]; [6],0.144
CC1CNC(=O)c2cnn3ccc(nc23)NC(C)c2cc(F)ccc2O1 (stereo unspecified) (library stock concentration (final ~1000-fold dilution): 10 mM),NF-kB SEAP reporter activity,[1]; agonist: LPS (TLR4) 0.1 ug/mL,1.58
same,NF-kB SEAP reporter activity,[1]; [4],0.9
same,NF-kB SEAP reporter activity,[1]; [5],0.5
same,NF-kB SEAP reporter activity,[1]; [6],0.422
CC1CNC(=O)c2cnn3ccc(nc23)NC(C)c2cc(F)ccc2O1 (stereo unspecified),NF-kB SEAP reporter activity,[2]; [7],0.753
same,NF-kB SEAP reporter activity,[2]; [8],0.916
N#CCNC(=O)c1ccc(-c2ccnc(Nc3ccc(N4CCOCC4)cc3)n2)cc1 (library stock concentration (final ~1000-fold dilution): 10 mM),NF-kB SEAP reporter activity,[1]; agonist: LPS (TLR4) 0.1 ug/mL,0.233
same,NF-kB SEAP reporter activity,[1]; [4],1.01
same,NF-kB SEAP reporter activity,[1]; [5],0.233
same,NF-kB SEAP reporter activity,[1]; [6],1.08
N#CCNC(=O)c1ccc(-c2ccnc(Nc3ccc(N4CCOCC4)cc3)n2)cc1,NF-kB SEAP reporter activity,[2]; [7],1.02
same,NF-kB SEAP reporter activity,[2]; [8],0.925
O=C(Nc1ccc(-c2ccnc(Nc3ccc(N4CCOCC4)cc3)n2)cc1)C1CCCN1 (stereo unspecified),NF-kB SEAP reporter activity,[2]; [7],1.6
same,NF-kB SEAP reporter activity,[2]; [8],2.46
N#Cc1cc(-c2ccnc(Nc3ccc(N4CCOCC4)cc3)n2)ccc1OC1CCOCC1,NF-kB SEAP reporter activity,[2]; [7],1.85
same,NF-kB SEAP reporter activity,[2]; [8],2.02
N#Cc1cc(-c2ccnc(Nc3ccc(N4CCOCC4)cc3)n2)ccc1OC1CCOCC1 (library stock concentration (final ~1000-fold dilution): 10 mM),NF-kB SEAP reporter activity,[1]; agonist: LPS (TLR4) 0.1 ug/mL,0.526
same,NF-kB SEAP reporter activity,[1]; [4],1.39
same,NF-kB SEAP reporter activity,[1]; [5],0.463
same,NF-kB SEAP reporter activity,[1]; [6],3.66
O=C(Nc1ccc(-c2ccnc(Nc3ccc(N4CCOCC4)cc3)n2)cc1)C1CCCN1 (stereo unspecified) (library stock concentration (final ~1000-fold dilution): 10 mM),NF-kB SEAP reporter activity,[1]; agonist: LPS (TLR4) 0.1 ug/mL,1.86
same,NF-kB SEAP reporter activity,[1]; [4],0.272
same,NF-kB SEAP reporter activity,[1]; [5],1.05
same,NF-kB SEAP reporter activity,[1]; [6],1.67
CN1CCN(CC(=O)N2c3ccccc3C(=O)Nc3cccnc32)CC1.Cl.Cl,NF-kB SEAP reporter activity,"[2]; library stock concentration (final ~1000-fold dilution): 10 mM water, cytotoxicity flag (confluency mask): not cytotoxic, agonist: Imiquimod (TLR7) […]",0.949
same,NF-kB SEAP reporter activity,"[2]; library stock concentration (final ~1000-fold dilution): 10 mM water, cytotoxicity flag (confluency mask): not cytotoxic, agonist: MPLA (TLR4) […]",1.01
CN1CCN(CC(=O)N2c3ccccc3C(=O)Nc3cccnc32)CC1.Cl.Cl (library stock concentration (final ~1000-fold dilution): 10 mM water),NF-kB SEAP reporter activity,[1]; agonist: LPS (TLR4) 0.1 ug/mL,1.25
same,NF-kB SEAP reporter activity,[1]; [4],1.15
same,NF-kB SEAP reporter activity,[1]; [5],1.16
same,NF-kB SEAP reporter activity,[1]; [6],1.06
Cl.O=S(=O)(c1cccc2c(I)cccc12)N1CCCNCC1 (library stock concentration (final ~1000-fold dilution): 10 mM),NF-kB SEAP reporter activity,[1]; agonist: LPS (TLR4) 0.1 ug/mL,0.746
same,NF-kB SEAP reporter activity,[1]; [4],0.722
same,NF-kB SEAP reporter activity,[1]; [5],0.626
same,NF-kB SEAP reporter activity,[1]; [6],0.568
Cl.O=S(=O)(c1cccc2c(I)cccc12)N1CCCNCC1,NF-kB SEAP reporter activity,[2]; [7],0.797
same,NF-kB SEAP reporter activity,[2]; [8],1.12
CONC(=O)Nc1ccc(-c2sc3c(c2CN(C)C)c(=O)n(-c2ccc(OC)nn2)c(=O)n3Cc2c(F)cccc2F)cc1,NF-kB SEAP reporter activity,[2]; [9],2.02
same,NF-kB SEAP reporter activity,[2]; [10],2.5
CONC(=O)Nc1ccc(-c2sc3c(c2CN(C)C)c(=O)n(-c2ccc(OC)nn2)c(=O)n3Cc2c(F)cccc2F)cc1 (library stock concentration (final ~1000-fold dilution): 10 mM),NF-kB SEAP reporter activity,[3]; agonist: LPS (TLR4) 0.1 ug/mL,3.39
same,NF-kB SEAP reporter activity,[3]; [4],0.26
same,NF-kB SEAP reporter activity,[3]; [5],1.01
same,NF-kB SEAP reporter activity,[3]; [6],1.88
CC(C)CCNC(=O)C(CC(C)C)NC(=O)C1OC1C(=O)O (stereo unspecified),NF-kB SEAP reporter activity,[2]; [7],0.94
same,NF-kB SEAP reporter activity,[2]; [8],1.17
CC(C)CCNC(=O)C(CC(C)C)NC(=O)C1OC1C(=O)O (stereo unspecified) (library stock concentration (final ~1000-fold dilution): 10 mM),NF-kB SEAP reporter activity,[1]; agonist: LPS (TLR4) 0.1 ug/mL,1.03
same,NF-kB SEAP reporter activity,[1]; [4],1.02
same,NF-kB SEAP reporter activity,[1]; [5],1
same,NF-kB SEAP reporter activity,[1]; [6],1.19
Br.NC(=O)C(c1ccccc1)(c1ccccc1)C1CCN(CCc2ccc3c(c2)CCO3)C1 (stereo unspecified) (library stock concentration (final ~1000-fold dilution): 10 mM),NF-kB SEAP reporter activity,[1]; agonist: LPS (TLR4) 0.1 ug/mL,0.967
same,NF-kB SEAP reporter activity,[1]; [4],0.467
same,NF-kB SEAP reporter activity,[1]; [5],0.82
same,NF-kB SEAP reporter activity,[1]; [6],0.919
Br.NC(=O)C(c1ccccc1)(c1ccccc1)C1CCN(CCc2ccc3c(c2)CCO3)C1 (stereo unspecified),NF-kB SEAP reporter activity,[2]; [7],1.02
same,NF-kB SEAP reporter activity,[2]; [8],0.984
